Out of some 1,500 compounds screened, about 1,300 (87%) were called active. No stated cut-off is given here; in the data, active means inhibition above about 9%; inactive means the rest. The set was probably picked from earlier hits. These entries were drawn from the full list.
Test: PG9 antibody small-molecule binding – biochemical, TR-FRET, confirmation (AID 651571)
Conditions: at 6.7 µM, active compounds read high
With `N#CC1=C(N)Oc2c(c(=O)oc3ccccc23)C1c1ccccc1OC(=O)c1cccs1` (configuration not stated) the inhibition was 20.4% (active). With `CCN(CC)C(=O)c1ccc(NC(=O)c2sccc2-c2ccccc2)cc1` the inhibition was 16.6% (active).

Reference: PubChem BioAssay AID651571 (The Scripps Research Institute Molecular Screening Center, 2012)
